Assay results from PubChem BioAssay (NCI).
The panel holds about 83,000 compounds, 20% with a hit somewhere; the sample as a whole holds those more often.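 Step 1: grow cells in 96-well plates. Step 2: add test compound at a single concentration. Step 3: incubate 48 h. Step 4: record percent growth.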 Unmarked numbers belong to inactive results. The source made the active and inactive calls. The calls were made as follows: active = growth percent below 10; inactive = the rest.

The molecules below were run on MALME-3M melanoma (assay: NCI-60 one-dose screen, 48 h (100 = growth as untreated, 0 = no growth, -100 = all killed)). Conditions: 10 µM unless noted.

Compound	growth
CO[C@H]1CC(c2ccc[nH]2)=N[C@]12O[C@@H](C)C[C@@H]1CCCCCCCc3ccc([nH]3)[C@H]12	-14.5% (active)
COc1ccc2c(O)cc3c(c2c1)[C@H](CCl)CN3C(=O)c1cc2cc(NC(=O)CCN3CCOCC3)ccc2[se]1	-88% (active)
O=c1c(/C=C/c2c(O)ccc3ccccc23)nnc2sc(-c3cccc([N+](=O)[O-])c3)nn12	72.9%
CC1(C)CCC[C@]23C(=O)O[C@](O)(C(=O)C4=C[C@@](C)(/C=C/CCCc5ccc6ccc7cccc8ccc5c6c78)CC[C@@]42O)[C@@H]13	-93.6% (active)
CCOC(=O)CC1C(CNC(=O)NC)OC(n2cnc3c(NC(=O)Nc4ccccc4)ncnc32)C1O[Si](C)(C)C(C)(C)C (configuration not stated)	55.3%
COc1ccc(-c2ccc(-c3ccc(C(=N)N)nc3)s2)cc1	87.7%
COc1ccc(Cn2cc3c(c2)-c2oncc2CC3)cc1	83.2%
O=[N+]([O-])c1ccc(Oc2cccc3c(Oc4ccc([N+](=O)[O-])cc4[N+](=O)[O-])cccc23)c([N+](=O)[O-])c1	105%
CCCCCN(CCCCC)CC(O)c1c(Cl)ccc2ccccc12 (configuration not stated)	94.7%
Cn1cc(-c2csc(-c3cn(C)c4ccc(F)cc34)n2)c2cnccc21	-92.5% (active)
CNC1=C([N+](=O)[O-])C(c2ccc(OC)cc2)C(C#N)=C(c2ccc[nH]2)O1 (configuration not stated)	97.9%
Cc1cc(C(=O)Nc2cc(Nc3ncccc3-c3ncnc4nc[nH]c34)ccc2F)cc(C(C)(C)C#N)c1	12.9%
